# From PubChem BioAssay
# T cruzi growth-1 – inhibitors of T. cruzi proliferation | inhibition, % at 8.34 µM | T. cruzi beta-gal in NIH3T3, GalScreen luminescence, 90 h | hit rate 5.9% among 77,000;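 active = mean inhibition above about 93%, with at least 55% of replicates each passing it, limit read from the data, passing the limit was not always enough; inconclusive = only one of those two conditions holds; inactive = neither condition holds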
# C diff growth – blocks growth of Clostridium difficile | hit rate 0.25% among 86,000 | AID 1259249 | Clostridium difficile clinical isolate growth, OD600, 24 h; stronger effect = lower value | growth activity, negative = inhibition, % at 16 µg/mL (by protocol);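 active = mean growth activity at or below -80% and every replicate also at or below -80%; inconclusive = mean at or below -80% but some replicate above -80%; inactive = mean growth activity above -80%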;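 also: 0% = DMSO wells and -100% = levofloxacin 16 µg/mL wells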
# Pf Dd2 growth – inhibitors of Plasmodium falciparum Dd2 growth. P. falciparum Dd2 growth, SYBR Green, 72 h; stronger effect = lower value. activity change, % at 10 µM. hit rate 2.3% among 94,000; in the data active = activity change below about -80%; inconclusive = no clear call, values can overlap the other calls
# T cruzi growth-2 – Trypanosoma cruzi proliferation inhibition; shares compounds with T cruzi growth-1; hit rate 72% among 5,600; inhibition, % at 8.35 µM; T. cruzi beta-gal in NIH3T3, GalScreen luminescence, 90 h;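 active = mean replicate inhibition above about 95% and at least 55% of replicates individually reaching it, limit read from the data; inconclusive = only one of the two criteria is met; inactive = neither criterion is met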
# T cruzi growth-3 – Trypanosoma cruzi proliferation inhibition; shares compounds with T cruzi growth-1; T. cruzi beta-gal in NIH3T3, GalScreen luminescence, 90 h; inhibition, % at 2.09 µM; hit rate 21% among 5,600; AID 651740;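 active = mean inhibition above about 95%, with at least 55% of replicates also reaching it, limit read from the data; inconclusive = meets just one of the two conditions; inactive = meets neither condition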;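 also: plate controls were neutral control median for no effect and positive control median for full effect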
# NIH3T3 tox – NIH/3T3 (mouse) viability loss. cytotoxicity (signal decrease), % at 8.35 µM. NIH/3T3 viability, CellTiter-Glo ATP luminescence, 90 h. hit rate 14% among 5,600. shares compounds with T cruzi growth-1;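 active = mean signal decrease across replicates above about 35% based on untreated-well scatter, with enough replicates individually passing, limit read from the data; inconclusive = no rule stated though some were filed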;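 also: 0% = median of neutral control wells and 100% = median of positive control wells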
# 3T3 cytotox 2 – cytotoxicity in mouse NIH/3T3 fibroblasts. shares compounds with T cruzi growth-1. NIH/3T3 viability, CellTiter-Glo ATP luminescence, 90 h. inhibition, % at 24.9 µM. hit rate 56% among 5,600. AID 651744;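 active = mean loss of cell viability signal at or above a set limit, and enough replicates individually reaching it; inconclusive = meets only the mean limit or only the replicate share; inactive = meets neither condition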;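 also: 0% = median of neutral control wells and 100% = median of positive control wells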
# The depositor's hits bear a star; ? = inconclusive; . = no result given; + = active, no number. This is a sample that favours compounds with a hit; in the whole collection about 6.7% have one here.
SMILES,T cruzi growth-1,C diff growth,Pf Dd2 growth,T cruzi growth-2,T cruzi growth-3,NIH3T3 tox,3T3 cytotox 2
CN1c2ccc(-c3ccc(C#N)cc3)cc2[C@@H]2[C@@H](CCN2C(=O)Nc2ccccc2F)[C@@H]1CO,84,-12,15,.,.,.,.
CCCC#Cc1ccc([C@H]2[C@@H](C#N)N(C(=O)C3CCCC3)[C@H]2CO)cc1,98*,-2,-54,90,106*,1,43*
CN1c2ccc(-c3cccc(C#N)c3)cc2[C@@H]2[C@@H](CCN2S(=O)(=O)c2ccc(F)cc2)[C@@H]1CO,105*,3,-14,94,78,45*,22
O=C(C[C@@H]1CC[C@H]2[C@@H](COC[C@@H](O)CN2C(=O)Nc2ccc(Cl)c(Cl)c2)O1)NCc1ccc(F)cc1,-34,-28,2,.,.,.,.
CN1C(=O)c2cc(NS(=O)(=O)c3ccc(F)cc3)ccc2OC[C@@H]2O[C@H](CC(=O)O)CC[C@H]21,103*,-4,1,-22,-6,2,5
C[C@H](CO)N1C[C@H](C)[C@@H](CN(C)C(=O)C2CCOCC2)Oc2cc(C3=CCCC3)ccc2S1(=O)=O,?,-3,-24,67,6,20,29*
C[C@H](CO)N1C[C@H](C)[C@H](CN(C)C(=O)Nc2ccc3c(c2)OCO3)OCCCC[C@H](C)Oc2ccc(NC(=O)Nc3cccc4ccccc34)cc2C1=O,62,-3,39,.,.,.,.
CN1CCN(C(=O)C[C@H]2CC[C@H]3[C@@H](COC[C@H](O)CN3C(=O)C3CC3)O2)CC1,-23,-1,2,.,.,.,.
O=S(=O)(NC[C@@H]1N[C@@H](CO)[C@@H]1c1ccccc1)c1ccccc1,61,-4,1,.,.,.,.
C[C@@H]1CCCCO[C@H](CN(C)C(=O)Nc2ccccc2)[C@@H](C)CN([C@@H](C)CO)C(=O)c2cc(NC(=O)Cc3ccccc3)ccc2O1,21,.,-52,.,.,.,.
Cc1cccc(-c2ccc([C@H]3[C@H]4CN(S(=O)(=O)c5ccccc5C)CCCCN4[C@H]3CO)cc2)c1,103*,-7,-10,106*,92,2,38*
CCNC(=O)C[C@@H]1CC[C@H]2[C@H](COc3ccc(NC(=O)Cc4ccccc4)cc3C(=O)N2C)O1,9,3,-7,.,.,.,.
COc1cccc(NC(=O)N2CC(=O)N3[C@H](C2)[C@@H](c2ccc(C#CC4CCCCC4)cc2)[C@@H]3CO)c1,.,71,-19,.,.,.,.
CCS(=O)(=O)Nc1ccc2c(c1)C(=O)N(C)C[C@H](OC)[C@@H](C)CN(C(=O)COC)[C@H](C)CO2,-22,-3,26,.,.,.,.
C[C@H]1CCCCO[C@H](CN(C)S(=O)(=O)c2ccccc2)[C@@H](C)CN([C@@H](C)CO)C(=O)c2cc(NC(=O)Nc3ccccc3)ccc2O1,14,.,-69,.,.,.,.
O=C(C[C@H]1CC[C@H]2[C@@H](COC[C@@H](O)CN2C(=O)c2ccccc2F)O1)N1CCOCC1,-17,.,5,.,.,.,.
O=C(C[C@H]1C[C@@H]2c3cc(NC(=O)Nc4ccc(C(F)(F)F)cc4)ccc3O[C@@H]2[C@@H](CO)O1)NCc1cc(F)ccc1F,156*,14,-17,81,11,9,-4
CC(C)NC(=O)Nc1cccc2c1O[C@H](CN(C)Cc1ccccc1)[C@@H](C)CN([C@H](C)CO)C2=O,52,-1,-14,.,.,.,.
COc1ccc(-c2cnc3c(c2)C(=O)N([C@@H](C)CO)C[C@@H](C)[C@@H](CN(C)C(=O)Cc2ccccn2)O3)cc1,28,-6,2,.,.,.,.
CCc1csc(N2[C@H](C#N)[C@@H](c3ccc(-c4cccc(F)c4)cc3)[C@@H]2CO)n1,98*,5,-16,111*,81,21,96*
CCCC#Cc1ccc([C@@H]2[C@@H](C#N)N(C(=O)C3CCC3)[C@@H]2CO)cc1,99*,-19,-14,99*,28,30,33*
Cc1ccc(S(=O)(=O)Nc2ccc3c(c2)CC(=O)N([C@H](C)CO)C[C@H](C)[C@H](CN(C)Cc2ccc4c(c2)OCO4)O3)cc1,51,-5,-11,.,.,.,.
CO[C@@H]1CN(C)C(=O)c2ccc(NS(=O)(=O)c3ccccc3)cc2OC[C@H](C)N(C(=O)NC(C)C)C[C@@H]1C,-8,0,9,.,.,.,.
C[C@H]1CN([C@@H](C)CO)C(=O)c2cc(NC(=O)CCCN(C)C)ccc2O[C@H]1CN(C)Cc1ccc(-c2ccccc2)cc1,.,4,4,.,.,.,.
C[C@@H]1CN([C@@H](C)CO)C(=O)c2cc(NC(=O)NC3CCCCC3)ccc2O[C@@H](C)CCCCO[C@@H]1CN(C)Cc1ccccc1,-69,0,-51,.,.,.,.
SMILES,T cruzi growth-1,C diff growth,Pf Dd2 growth,T cruzi growth-2,T cruzi growth-3,NIH3T3 tox,3T3 cytotox 2
O=C(Nc1ccccc1)N1CCCCN2[C@H](CO)[C@H](c3ccc(C#Cc4ccccc4)cc3)[C@@H]2C1,60,-24,-77,.,.,.,.
COc1cccc(-c2ccc3c(c2)[C@H]2[C@H](CCN2C(=O)Cc2ccncc2)[C@H](CO)N3)c1,104*,.,-76,95,62,4,15
CCC(=O)NC[C@@H]1[C@@H](c2ccc(C3=CCCCC3)cc2)[C@@H](CO)N1CC1CC1,.,12,-65,.,.,.,.
C[C@@H]1CN([C@@H](C)CO)C(=O)c2cc(NS(=O)(=O)c3cn(C)cn3)ccc2O[C@@H](C)CCCCO[C@H]1CN(C)C(=O)c1ccncc1,17,-4,10,.,.,.,.
O=C(C[C@@H]1CC[C@H]2[C@@H](COC[C@@H](O)CN2C(=O)Nc2ccccc2)O1)NC1Cc2ccccc2C1,69,.,4,.,.,.,.
O=C(Nc1ccc2c(c1)[C@H]1C[C@H](CC(=O)N3CCCCC3)O[C@H](CO)[C@H]1O2)C1CCC1,53,.,2,.,.,.,.
C[C@@H]1CN([C@H](C)CO)S(=O)(=O)c2ccc(-c3cccc(F)c3)cc2O[C@@H]1CN(C)S(=O)(=O)c1ccc(F)cc1,98*,3,0,100*,89,47*,47*
CCCNC(=O)[C@@H]1[C@@H](CO)[C@@H]2Cn3c(cccc3=O)[C@H]1N2Cc1cccc(Cl)c1,-16,-1,2,.,.,.,.
C[C@H]1CN([C@@H](C)CO)C(=O)c2cccc(NC(=O)CCCCCC(=O)Nc3ccccc3N)c2O[C@H]1CN(C)S(=O)(=O)c1ccc(Cl)cc1,101*,-6,-90*,106*,76,-2,5
COc1ccccc1NC(=O)N[C@@H]1CC[C@@H](CCNS(=O)(=O)c2ccccc2)O[C@H]1CO,-65,.,4,.,.,.,.
